Bioassay records (PubChem)
In the library only some 7.8% were active in any assay of this set; here they are far more common.
PK Bst = pyruvate kinase (B. stearothermophilus) modulation; Potency, µM; actives 1.2% (n = 51,000); AID 361; purified pyruvate kinase, luminescence ATP production; ribose 5-phosphate activator present at AC10; in the data active = potency below about 11 µM; inconclusive = mostly about 12 µM to 25 µM;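 the screen sought inhibitors and activators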
TSHR agonist = TSH receptor (human) agonism | P16473 | HEK293-CNG-TSHR cells (CNG channel as cAMP sensor), membrane potential dye, cAMP | Potency, µM (doses to about 57.1 µM), usual class: activators | actives 0.48% (n = 73,000); active = well fitted activation curve with a large enough effect in the main read-out, with a control signal flat, not every such curve was filed as active; inconclusive = small, poorly fitted or top-dose-only effect, or a change in a side signal; inactive = no such curve, though single readings can be large or run the other way; reference of the percent scale not stated here;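 note: the control signal comes from parental cells without the receptor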
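HEK 293 cells stably expressing TSHR and a modified CNG channel, with CNG-only parental cells as counterscreen, were preloaded 60 min at room temperature with membrane potential dye containing 100 uM RO 20-1724. Compound exposure was 30 min, and depolarization was read as fluorescence at 590 nm.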
HEK293 cAMP ctrl = counter-screen for TSHR agonists: cAMP increase in parental HEK293; parental HEK293 CNG cAMP sensor, membrane potential fluorescence; Potency, µM (titrated, usually from 57.1 µM), actives largely listed as activators; actives 2.5% (n = 73,000); AID 938; note: nearly all actives have a fitted effect of over 55% in size
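Counterscreen for endogenous-receptor signalling: CNG-channel HEK 293 cells report cAMP rise by membrane depolarization. After 60 min dye equilibration with 100 uM RO 20-1724, compounds incubated 30 min before bottom-read fluorescence at 590 nm.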
Tau filament bind = binds recombinant human tau filaments. actives 2% (n = 71,000). Potency, µM (series often up to 57.1 µM). recombinant tau filaments, thioflavin S fluorescence, 15 h; filaments grown with octadecylsulfate alongside compound. AID 596. P10636;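 note: actives lower thioflavin S fluorescence by blocking filaments or displacing dye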
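Assay mix: 1 uM His-tagged tau, 30 uM sodium octadecylsulfate, thioflavine S dye in HEPES/NaCl/DTT buffer. Compound is added prior to the inducer. Fluorescence after 15 h at 37 C.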
FLuc inh = firefly luciferase inhibition; P08659; purified firefly luciferase, luminescence, 8 min; Potency, µM (highest dose often 57.1 µM), actives largely listed as inhibitors; actives 2.2% (n = 72,000); AID 411; note: nearly all actives have a fitted effect of over 40% in size
Target sequence (P08659 whole entry, looked up): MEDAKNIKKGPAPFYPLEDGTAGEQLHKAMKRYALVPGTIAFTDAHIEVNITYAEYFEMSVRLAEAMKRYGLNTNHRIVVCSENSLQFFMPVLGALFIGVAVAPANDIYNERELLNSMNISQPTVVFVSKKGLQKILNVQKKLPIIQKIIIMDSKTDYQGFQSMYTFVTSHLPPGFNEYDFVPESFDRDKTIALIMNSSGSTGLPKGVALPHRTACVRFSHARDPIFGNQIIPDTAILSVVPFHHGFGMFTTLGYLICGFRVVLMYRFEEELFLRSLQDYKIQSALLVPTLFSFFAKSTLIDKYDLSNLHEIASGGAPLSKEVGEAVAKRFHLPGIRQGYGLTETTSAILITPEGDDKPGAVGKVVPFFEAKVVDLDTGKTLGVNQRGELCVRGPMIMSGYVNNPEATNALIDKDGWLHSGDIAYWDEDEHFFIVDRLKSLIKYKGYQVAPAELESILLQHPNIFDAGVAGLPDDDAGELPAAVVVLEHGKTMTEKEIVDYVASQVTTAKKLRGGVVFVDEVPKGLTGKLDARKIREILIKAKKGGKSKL
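Firefly luciferase (PKLight detection mix) with 10 uM ATP in pH 7.2 imidazole buffer (KCl, MgCl2, Tween 20, BSA). Compounds tested across a concentration series (qHTS). Luminescence read after 8 min at ambient temperature.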
ALOX15 inhib = 15-hLO (ALOX15) enzyme inhibition. P16050. AID 887. actives 1.4% (n = 74,000). Potency, µM (series often up to 57.1 µM), hits mostly inhibitors. purified 15hLO-1, xylenol orange hydroperoxide absorbance; note: nearly all actives have a fitted effect of over 55% in size
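Readout: Fe(III)-xylenol orange absorbance, 573-to-405 nm ratio as reaction progress. Enzyme 40 nM purified human 15hLO-1, substrate 50 uM arachidonic acid, 6 min RT after 15 min compound preincubation; Hepes pH 7.5 buffer with Triton X-100.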
HEK293 cAMP cnt = TSHR-independent cAMP elevation, counter-screen; shares compounds with TSHR agonist; parental HEK293 CNG biosensor, cAMP membrane potential fluorescence; activity change, negative = inhibition, % at 32.9 µM; 150 tested, under 10 active
Of the large screens only hits and unclear results are named; the others gave an inactive call (follow-up assays come after a bar, where shown). Unless noted, calls come from the whole dose curve; as a rule, active = well fitted curve in the direction sought with a large enough effect; inconclusive = small, poorly fitted or top-dose-only effect, or another doubt; inactive = no such curve, though single readings can be large; an effect the other way counts as inactive or inconclusive.

CN(C)c1ccc(-c2cc(NCc3cccnc3)ncn2)cc1	none (no result: PK Bst)
CCOc1ccc(N(CC(=O)Nc2ccc(C)cc2)S(=O)(=O)c2c(C)noc2C)cc1	none (no result: PK Bst) | HEK293 cAMP cnt inactive
Cc1nc2ccc(NC(=O)c3ccc(S(=O)(=O)N4CCOCC4)cc3)cc2s1	none (no result: PK Bst) | HEK293 cAMP cnt inconclusive
O=C(CN(C1CCCCC1)S(=O)(=O)c1ccc(Cl)cc1)NCc1ccncc1	none (no result: PK Bst)
Cc1ccccc1NC(=O)N1C2CCCC1CC(NC(=O)C1CC1)C2 (stereo not drawn)	none | HEK293 cAMP cnt inactive
CC[C@H](CC[C@H](C)[C@@H]1CC[C@@H]2[C@H]3CC=C4C[C@@H](O)CC[C@]4(C)[C@H]3CC[C@]21C)C(C)C	none (no result: PK Bst, TSHR agonist)
O=C(c1ccco1)N1CCC2(CCCN(c3ccncc3)C2)CC1	none (no result: PK Bst)
c1ccc(-n2nnnc2Sc2n[nH]c(-c3ccncc3)n2)cc1	none
COc1ccccc1N1C(=O)C2C3C=CC(C3)C2C1=O (stereo not drawn)	none
CN(C)c1ncc2nc(-c3ccc(Cl)cc3)c(=O)n(Cc3ccc(F)cc3)c2n1	none (no result: PK Bst)
COCCNC(=O)C(c1ccc(C)o1)N(C(=O)c1snc(C(N)=O)c1N)c1ccc(C)cc1 (stereo not drawn)	TSHR agonist 32µM | HEK293 cAMP cnt inactive
N#CNC(N)=Nc1ccc(Cl)cc1	none (no result: PK Bst)
Cc1cc(-n2c(C)cc(C(=O)CSc3nnnn3-c3ccc(Cl)cc3)c2C)no1	none (no result: TSHR agonist) | HEK293 cAMP cnt inactive
Cc1cc(-c2ccccc2)nc2[n+]1CCN2C	Tau filament bind inconclusive
CCOc1ccc(N(CC(=O)NC(C)(C)C)S(=O)(=O)c2c(C)noc2C)cc1	none (no result: PK Bst) | HEK293 cAMP cnt inactive
CC1CCN(S(=O)(=O)c2cccc(C(=O)Nc3ccccn3)c2)CC1	TSHR agonist 25µM (no result: PK Bst) | HEK293 cAMP cnt inactive
Cc1ccccc1-n1nc(C)c2cc(C(=O)N3CCN(S(=O)(=O)c4ccc(F)cc4)CC3)sc21	TSHR agonist 16µM | HEK293 cAMP cnt inactive
CCN(c1ccccc1)S(=O)(=O)c1ccc(Oc2ccc(-n3ccnc3)cc2)nc1	TSHR agonist 25µM | HEK293 cAMP cnt inactive
O=C(COC(=O)C1c2ccccc2Oc2ccccc21)Nc1ccc2c(c1)OCO2	TSHR agonist 25µM | HEK293 cAMP cnt inactive
CC(=O)c1c(O)c(C)c(O)c2c1OC1=CC(=O)C(C(C)=O)C(=O)[C@@]12C (stereo partly drawn)	none (no result: PK Bst, TSHR agonist, HEK293 cAMP ctrl, Tau filament bind, FLuc inh)
CC(C)CC(=O)Nc1cccc(-c2cn3ccsc3n2)c1	TSHR agonist 16µM, FLuc inh 16µM | HEK293 cAMP cnt inactive
CCOC(=O)N1CCN(c2c(NCC3CCN(Cc4cccc(C)c4)CC3)c(=O)c2=O)CC1	none (no result: PK Bst)
COc1ccc(S(=O)(=O)NCCC(=O)NCc2ccc(F)cc2)cc1	none (no result: TSHR agonist) | HEK293 cAMP cnt inactive
CC(c1ccco1)N(C(=O)c1ccc(Cl)s1)c1ccccn1 (stereo not drawn)	TSHR agonist inconclusive, HEK293 cAMP ctrl inconclusive | HEK293 cAMP cnt inactive
COc1ccc2c(C)cc(=O)oc2c1C	none (no result: PK Bst) | HEK293 cAMP cnt inactive
COc1ccc(Br)cc1CNC(=O)C1CCN(S(=O)(=O)N2CCCCC2)CC1	none | HEK293 cAMP cnt inactive
COc1ccc(S(=O)(=O)NCCC(=O)NC2CCCCCCC2)cc1	none
O=S1(=O)N=C(Oc2ccccc2)c2ccccc21	none (no result: PK Bst) | HEK293 cAMP cnt inactive
CC(=O)OC1C[C@]2(C)C(C(C)=O)CCC2C2CCC3=CC(=O)CC[C@@]3(C)C12 (stereo partly drawn)	none (no result: PK Bst, TSHR agonist, HEK293 cAMP ctrl, Tau filament bind, FLuc inh)
O=C(CSc1nnc(-c2ccccc2)n1Cc1ccco1)Nc1ccc2c(c1)OCCO2	TSHR agonist 20µM | HEK293 cAMP cnt inactive
Cc1cc(C(=O)COC(=O)CN(C)S(=O)(=O)c2ccc(Cl)cc2)c(C)n1CC1CCCO1 (stereo not drawn)	none
O=S(=O)(O)c1ccc(N=Nc2ccccc2)cc1	none (no result: PK Bst)
Cc1cc(C)c2c(=O)n(CC(=O)N3CCC(Cc4ccccc4)CC3)sc2n1	ALOX15 inhib inconclusive (no result: PK Bst)
COc1cccc(C(c2nnnn2Cc2ccccc2)N2CCN(C(=O)c3ccco3)CC2)c1OC (stereo not drawn)	TSHR agonist 25µM, ALOX15 inhib inconclusive (no result: PK Bst) | HEK293 cAMP cnt inactive
CCCC(=O)C1=C(SCC)CC(C)(C)C(C(=O)OC)C1=O (stereo not drawn)	TSHR agonist inconclusive, HEK293 cAMP ctrl inconclusive (no result: PK Bst) | HEK293 cAMP cnt inactive
CC1(c2ccccn2)Nc2ccccc2-c2nc3ccccc3n21 (stereo not drawn)	TSHR agonist 16µM | HEK293 cAMP cnt inactive
CCOc1ccc(N(CC(=O)NCc2cccs2)S(=O)(=O)c2c(C)noc2C)cc1	TSHR agonist 32µM (no result: PK Bst) | HEK293 cAMP cnt inactive
CCC(=O)Nc1ccc(NC(=O)c2ccco2)c(OC)c1	none (no result: PK Bst)
NCC(=O)Nc1ccc(Cl)cc1C(=O)c1ccc[nH]1	none (no result: PK Bst)
COc1ccc(C(c2nnnn2Cc2ccccc2)N2CCN(C(=O)c3ccco3)CC2)cc1 (stereo not drawn)	TSHR agonist inconclusive, HEK293 cAMP ctrl inconclusive
CN1C(=O)C2C=CC1C1C(=O)N(c3ccccc3)C(=O)C21 (stereo not drawn)	none (no result: PK Bst) | HEK293 cAMP cnt inactive
Nc1ccc2c(c1)COc1ccccc1O2	none | HEK293 cAMP cnt inactive
Cc1cc(C)n(S(=O)(=O)c2cc(C(=O)O)c(Cl)cc2Cl)n1	TSHR agonist 16µM | HEK293 cAMP cnt inactive
CCc1ccc(-c2nc(CN3CCC(C(=O)N4CCN(c5ccccc5)CC4)CC3)c(C)o2)cc1	none | HEK293 cAMP cnt inactive
COc1cccc(-c2cc(NCc3ccccc3)ncn2)c1	TSHR agonist inconclusive, HEK293 cAMP ctrl inconclusive (no result: PK Bst)
CC(=O)Oc1ccc2c(c1)CCC1C2CC[C@]2(C)C(=O)CCC12 (stereo partly drawn)	none (no result: PK Bst, TSHR agonist, HEK293 cAMP ctrl, Tau filament bind, FLuc inh)
Cc1ccccc1NC(=O)CSc1nnc(-c2ccoc2C)n1CCc1ccccc1	TSHR agonist 10µM | HEK293 cAMP cnt inactive
CC(C)C[C@@H](CC(=O)N[C@@H](CCC(=O)O)CC(=O)O)NC(=O)[C@@H]1CCCC[C@H]1NC(=O)C[C@@H](NC(=O)C[C@H](CO)NC(=O)[C@@H]1CNCC[C@H]1N)C(C)C	none (no result: PK Bst, TSHR agonist, FLuc inh, ALOX15 inhib)
CSCCC(NC(=O)c1ccccc1)C(=O)NC1CCCC1 (stereo not drawn)	none
O=C1N(c2ccccc2)C2CS(=O)(=O)CC2N1c1ccc(Cl)c(Cl)c1 (stereo not drawn)	none (no result: PK Bst, Tau filament bind, FLuc inh) | HEK293 cAMP cnt inactive
Cc1ccc2nsnc2c1S(=O)(=O)Nc1cccc2nsnc12	none
CCC(C)(C)n1nnnc1CN(Cc1ccco1)Cc1cc2cc3c(cc2[nH]c1=O)OCO3	TSHR agonist 25µM, ALOX15 inhib 0.0079µM | HEK293 cAMP cnt inactive
O=C1[C@H]2[C@H]3[C@H](O)[C@H](O)C/C(=N/OC[C@@H](O)COCc4ccco4)[C@@H]3CC[C@@H]2C(=O)N1Cc1ccc2c(c1)OCO2	none (no result: PK Bst, Tau filament bind)
C=C(C)Cn1c(-c2ccccc2)nc2ccccc21	TSHR agonist 3.2µM (no result: PK Bst) | HEK293 cAMP cnt inconclusive
CC1(O)C(=O)C=C2C=C(CCCCOCc3ccccc3)OC=C2C1=O (stereo not drawn)	none (no result: PK Bst, Tau filament bind, FLuc inh)
